The panel holds about 83,000 compounds, 20% with a hit somewhere; the sample as a whole holds those more often.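 For each line, cells grew in 96-well plates with the test compound present at a single concentration for 48 hours.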 A number with no mark means an inactive call. The source made the active and inactive calls. How the source made its calls: active means growth percent below 10; inactive means the rest.

Among the test systems are NCI-H23 lung; NCI-H226 lung; NCI-H322M lung; HOP-62 NSCLC; NCI-H460 lung; HOP-92 NSCLC; NCI-H522 lung; A549/ATCC NSCLC; 786-0 renal; COLO 205 colon.
Common to all, as to assay: NCI-60 one-dose screen, 48 h (100 = growth as untreated, 0 = no growth, -100 = all killed)
Common to all, as to settings: 10 µM unless noted

Turning to `COc1ccc(Nc2nnc(SCc3ccccc3F)s2)cc1`, the growth with NCI-H23 lung was 95.7%; in the assay on NCI-H226 lung it was 87.2%; in the assay on NCI-H322M lung, 116%; in the assay with HOP-62 NSCLC, 103%; in the assay on NCI-H460 lung, 111%; in the assay with HOP-92 NSCLC it was 88.6%. The growth is 75.4% in the assay with NCI-H522 lung, 102% in the assay on A549/ATCC NSCLC, 101% in the assay on 786-0 renal and 114% in the assay with COLO 205 colon.
With `Nc1n[nH]c2cc(F)c([C@@H]3Nc4c(F)cc5[nH]ncc5c4[C@H]4C5CCC(C5)[C@@H]34)cc12` (stereo not given in full), the growth was 25.5% in the assay with NCI-H23 lung; 46.3% in the assay on NCI-H226 lung; 57% in the assay on NCI-H322M lung; 27.9% in the assay on HOP-62 NSCLC; 2.33% (active) with NCI-H460 lung; 33.8% in the assay on HOP-92 NSCLC. Moreover, the growth in the assay on NCI-H522 lung is 14.9%; in the assay on A549/ATCC NSCLC it was 19.4%; in the assay on 786-0 renal, 29.2%; in the assay with COLO 205 colon it was -8.08% (active).
Regarding `COc1cc(/C=N/NC(=O)Cn2c(C(C)C)nc3ccccc32)ccc1O`, the growth in the assay on NCI-H23 lung is 94.9%; in the assay with NCI-H226 lung, 93.7%; in the assay on NCI-H322M lung, 93.5%; in the assay with HOP-62 NSCLC, 92.9%; with NCI-H460 lung it was 97.7%; with HOP-92 NSCLC, 82.3%. Further, the growth is 92.4% with NCI-H522 lung, 105% in the assay with A549/ATCC NSCLC, 104% in the assay on 786-0 renal and 109% in the assay with COLO 205 colon.
For `COc1cc(/C=C/C(=O)c2cccc(-n3cc(-c4ccccc4)[nH]c3=O)c2)ccc1O`, the growth was 84.5% with NCI-H23 lung; 105% in the assay with NCI-H226 lung; 85.4% in the assay on NCI-H322M lung; 129% with HOP-62 NSCLC; 89.2% in the assay with NCI-H460 lung; 45.3% in the assay with HOP-92 NSCLC. For the same compound, the growth in the assay with NCI-H522 lung was 26.2%; in the assay on A549/ATCC NSCLC, 66.7%; in the assay on 786-0 renal it was 74%; in the assay with COLO 205 colon, 100%.
As to `Cc1ccc(C(=O)C2=C(O)C(=O)N(Cc3cccnc3)C2c2ccccc2F)o1` (stereo not given), the growth was 97.9% with NCI-H23 lung; 96.5% in the assay on NCI-H226 lung; 108% in the assay with NCI-H322M lung; 91.6% in the assay with HOP-62 NSCLC; 107% in the assay on NCI-H460 lung; 83.9% in the assay with HOP-92 NSCLC. Moreover, the growth in the assay on NCI-H522 lung was 106%; in the assay on A549/ATCC NSCLC it was 87.3%; with 786-0 renal, 86.2%; with COLO 205 colon, 108%.
For the compound `S=C(c1ccc2c(c1)OCO2)N1CCN(c2ccccc2Cl)CC1`, the growth in the assay on NCI-H23 lung was 101%; with NCI-H226 lung, 87.9%; in the assay on NCI-H322M lung it was 103%; in the assay with HOP-62 NSCLC, 102%; in the assay with NCI-H460 lung, 102%; with HOP-92 NSCLC it was 67.3%. Also, the growth in the assay on NCI-H522 lung is 74.8%; in the assay with A549/ATCC NSCLC, 98.2%; in the assay on 786-0 renal, 92.4%; in the assay with COLO 205 colon, 97.1%.
Consider `CNS(=O)(=O)c1n[nH]nc1-c1cc(C(C)(C)C)c(O)c(C(C)(C)C)c1`, for which the growth in the assay on NCI-H23 lung is 105%; in the assay with NCI-H226 lung, 104%; with NCI-H322M lung it was 102%; with HOP-62 NSCLC it was 84.7%; in the assay with NCI-H460 lung, 109%; with HOP-92 NSCLC, 80.2%. Further, the growth in the assay with NCI-H522 lung is 80.2%; in the assay with A549/ATCC NSCLC it was 89.5%; with 786-0 renal it was 91.2%; with COLO 205 colon it was 103%.
As to `CC(C)Sc1nc(NNC(N)=S)c(C#N)c(-c2ccc(F)cc2)n1`, the growth with NCI-H23 lung is 102%; in the assay on NCI-H226 lung, 94.7%; with NCI-H322M lung it was 99.1%; in the assay with HOP-62 NSCLC it was 101%; with NCI-H460 lung it was 102%; with HOP-92 NSCLC, 70.2%. Moreover, the growth is 85.2% in the assay with NCI-H522 lung, 92.5% in the assay on A549/ATCC NSCLC, 90.5% with 786-0 renal and 106% in the assay with COLO 205 colon.
`CC1=C([Se]CC(OC(=O)CC[Se]c2ccccc2)C(=O)NCCCCCC(=O)OCc2ccccc2)C(=O)c2ccccc2C1=O` (stereo not given): the growth is 10% with NCI-H23 lung; 46% in the assay with NCI-H226 lung; 2.53% (active) in the assay with NCI-H322M lung; -15.1% (active) with HOP-62 NSCLC; 21.6% in the assay on NCI-H460 lung; -5.98% (active) in the assay with HOP-92 NSCLC. The growth was 52.7% in the assay with NCI-H522 lung, 11.9% with A549/ATCC NSCLC, 58.2% in the assay on 786-0 renal and 105% with COLO 205 colon.
Consider `O=C1/C(=C/c2ccccc2)CCc2nc3ccccc3c(/C=C/c3ccc(Cl)cc3)c21`, for which the growth in the assay with NCI-H23 lung is 85.5%; in the assay with NCI-H226 lung, 92.3%; in the assay on NCI-H322M lung it was 94.6%; in the assay with HOP-62 NSCLC, 110%; with NCI-H460 lung, 93.4%; in the assay on HOP-92 NSCLC, 79.8%. Also, the growth was 71.1% with NCI-H522 lung, 93.5% in the assay on A549/ATCC NSCLC, 99.8% in the assay with 786-0 renal and 104% in the assay on COLO 205 colon.
`COc1cc(N=Nc2cc(Cc3ccc(N(C)C)cc3)c(N)cc2N(C)C)c2ncccc2c1`: the growth in the assay with NCI-H23 lung is 1.24% (active); in the assay with NCI-H226 lung it was 19.4%; with NCI-H322M lung, 11%; with HOP-62 NSCLC, 20%; in the assay on NCI-H460 lung, -60.2% (active); in the assay on HOP-92 NSCLC, -8.54% (active). In addition, the growth in the assay with NCI-H522 lung was -5.05% (active); in the assay on A549/ATCC NSCLC it was -45.9% (active); in the assay with 786-0 renal, -88.9% (active); in the assay with COLO 205 colon, -33.7% (active).
As to `Cn1c(=O)c2[nH]c(NN)nc2n(C)c1=O`, the growth was 107% in the assay with NCI-H23 lung; 106% in the assay on NCI-H226 lung; 118% with NCI-H322M lung; 120% in the assay on HOP-62 NSCLC; 101% in the assay on NCI-H460 lung; 95.7% with HOP-92 NSCLC. Moreover, the growth was 99.9% with NCI-H522 lung, 106% with A549/ATCC NSCLC, 98.7% in the assay with 786-0 renal and 109% with COLO 205 colon.
For `Cn1cc(-c2csc(-c3cccc(F)c3)n2)c2cccnc21`, the growth in the assay with NCI-H23 lung was -62.7% [100 µM] (active); in the assay with NCI-H226 lung it was -14.4% [100 µM] (active); with NCI-H322M lung, -22% [100 µM] (active); with HOP-62 NSCLC, -69.2% [100 µM] (active); with NCI-H460 lung, -59.6% [100 µM] (active); in the assay with HOP-92 NSCLC, -59.6% [100 µM] (active). The growth with NCI-H522 lung is -27.6% [100 µM] (active); in the assay on A549/ATCC NSCLC, 1% [100 µM] (active); in the assay on 786-0 renal, -81.6% [100 µM] (active); with COLO 205 colon, -66.5% [100 µM] (active).
`CCN1C(=O)N(CC)C2Nn3c(s/c(=C\c4ccc(Cl)cc4Cl)c3=O)=NC21` (stereo not given): the growth was 43.1% with NCI-H23 lung; 98.2% in the assay on NCI-H226 lung; 65.5% in the assay on NCI-H322M lung; 72.3% in the assay with HOP-62 NSCLC; 16.4% with NCI-H460 lung; 68.3% in the assay with HOP-92 NSCLC. The growth with NCI-H522 lung was 12.3%; with A549/ATCC NSCLC, 33%; in the assay on 786-0 renal it was 34%; in the assay with COLO 205 colon it was -23% (active).
